Bioassay records as filed in PubChem.
IL1B secr inh = qHTS for Inhibitors of Inflammasome Signaling: IL-1-beta AlphaLISA Primary Screen; hit rate 4.7% among 360,000; activity change, % at 57.5 µM; AID 743279, 2014; THP-1 LPS/ATP IL-1B secretion, AlphaLISA, 16 h; hits give low values; in the data active = activity change below about -50%; inconclusive = mostly about -30% to -49%; note: % is set by controls: 0 for no effect and ±100 for the full control effect
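THP-1 cells pretreated 1 hr with compounds (up to 57.5 uM final), then stimulated with LPS (250 ng/mL final) plus ATP (1.25 mM final); secreted IL-1B measured by AlphaLISA after 16 hr, decreased signal indicating inhibition.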
TDP1 cell noCPT = qHTS for Inhibitors of human tyrosyl-DNA phosphodiesterase 1 (TDP1): qHTS in cells in absence of CPT. hit rate 15% among 420,000. DT40 Tdp1-/- hTDP1 cells, no CPT, ATP luminescence, 48 h. Potency, µM (series often up to 46.2 µM), inactives show at the highest dose activity change, negative = growth inhibition, hits mostly inhibitors; note: potency is the fitted concentration of half-maximal effect; % is set by controls: 0 for no effect and ±100 for the full control effect; nearly all actives have a fitted effect of over 55% in size
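Chicken DT40 Tdp1-/- cells stably complemented with human TDP1 were seeded at 400 cells/well with DMSO in place of 20 nM camptothecin. After compound pinning, cells grew at least 48 hr at 37 °C; viability read by CellTiter-Glo luminescence.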
DT40 TDP1 CPT = qHTS for Inhibitors of human tyrosyl-DNA phosphodiesterase 1 (TDP1): qHTS in cells in presence of CPT; chicken DT40 Tdp1-/-;hTDP1 cells + 20 nM CPT, ATP luminescence, 48 h; Potency, µM (highest dose often 46.2 µM), for inactives: at the top dose activity change, negative = growth inhibition, most hits filed as inhibitors; hit rate 12% among 420,000; note: potency is the fitted concentration of half-maximal effect; % is set by controls: 0 for no effect and ±100 for the full control effect; nearly all actives have a fitted effect of over 55% in size
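Chicken DT40 Tdp1-/- cells stably complemented with human TDP1 were seeded at 400 cells/well in medium containing 20 nM camptothecin, exposed to pin-transferred compounds, and grown at 37 °C for at least 48 hr. Viability was read as ATP luminescence.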
D3 antag = qHTS of D3 Dopamine Receptor Antagonist: qHTS. D(3) dopamine receptor (Homo sapiens), P35462. D3R cells, DiscoveRx beta-arrestin luminescence, antagonist mode; hits give low values. max response, negative = inhibition, %. hit rate 2.5% among 360,000. AID 652054, 2013; in the data active = max response below about -50%; inconclusive = no clear call, values can overlap the other calls; note: % is set by controls: 0 for no effect and ±100 for the full control effect
Target sequence (P35462 whole entry, looked up): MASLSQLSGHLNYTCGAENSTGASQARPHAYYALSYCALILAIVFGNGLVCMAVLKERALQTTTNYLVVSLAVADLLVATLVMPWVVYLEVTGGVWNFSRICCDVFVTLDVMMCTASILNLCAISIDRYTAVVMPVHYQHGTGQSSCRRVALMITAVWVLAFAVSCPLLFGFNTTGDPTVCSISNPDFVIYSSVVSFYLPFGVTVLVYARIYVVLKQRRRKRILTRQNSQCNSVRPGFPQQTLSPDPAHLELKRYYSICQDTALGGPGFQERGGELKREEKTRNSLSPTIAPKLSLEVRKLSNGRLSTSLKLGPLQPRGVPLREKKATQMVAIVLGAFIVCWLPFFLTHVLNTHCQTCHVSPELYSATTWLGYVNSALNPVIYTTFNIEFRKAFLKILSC
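Cells plated overnight at 1500 cells/well, then exposed to library compounds with dopamine controls for 90 minutes at 37 degrees C. DiscoveRx reagent added for 30–60 minutes at room temperature; luminescence read, quantitative HTS format.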
ClpP mod = qHTS Assay for Activators of ClpP; purified B. subtilis ClpP, FRET peptide cleavage, 20 min; ATP-dependent Clp protease proteolytic subunit (Bacillus subtilis (strain 168)), P80244; hit rate 1.9% among 340,000; Potency, µM (titrated, usually from 57.5 µM), for inactives: top-dose activity change, negative = active; active = well fitted falling curve with a large enough effect; inconclusive = small, poorly fitted or top-dose-only effect; inactive = no such curve, though single readings can be large or run the other way; note: potency is the fitted concentration of half-maximal effect; the source files actives as falling curves though it sought activators and does not explain the sign; nearly all actives have a fitted effect of over 65% in size
Target sequence (P80244 whole entry, looked up): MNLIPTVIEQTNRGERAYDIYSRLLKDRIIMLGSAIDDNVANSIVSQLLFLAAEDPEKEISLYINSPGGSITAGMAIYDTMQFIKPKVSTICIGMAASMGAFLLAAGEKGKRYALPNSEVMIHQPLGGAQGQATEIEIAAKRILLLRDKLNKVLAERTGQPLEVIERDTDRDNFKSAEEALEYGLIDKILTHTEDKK
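ClpP 10 microg/mL final, pH 8 Tris/KCl buffer with BSA, glycerol, Tween-20; compound pinned in; FRET-FV substrate; RT 20 min; Ex320/Em430; ΔFRET vs ADEP 5.8 microM, DMSO, no enzyme.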
DRD3 agonist = qHTS of D3 Dopamine Receptor Agonist: qHTS; D3R DiscoveRx beta-arrestin cells, luminescence, 90 min; AID 652048, 2013; max activation, %; D(3) dopamine receptor (Homo sapiens), P35462; hit rate 0.58% among 410,000; in the data active = max activation above about 30%; note: 0% is about no effect
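Cells at 1500/well, incubated overnight, then treated with pinned compounds (dopamine as control) for 90 min at 37 degrees C. DiscoveRx reagent added for 30 - 60 minutes at room temperature; luminescence read.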
Numbers without * were called inactive; ? = inconclusive; . = no result shown; ! = not confirmed by another sample. Shown are actives, neighbours in structure and some others; about 21% of the full set was active somewhere. Unless noted, calls come from the whole dose curve; as a rule, active = well fitted inhibition curve with a large enough effect; inconclusive = small, poorly fitted or top-dose-only effect; inactive = flat fitted curve, though single readings scatter.

SMILES | IL1B secr inh | TDP1 cell noCPT | DT40 TDP1 CPT | D3 antag | ClpP mod | DRD3 agonist
CC1(C)CC(=O)C=C(c2ccc(-c3cccc4c3sc3ccccc34)cc2)C1=O | -6.3 | 18.4µM* | ? | -8.8 | 1.3% | 0.7
Clc1ccc(Cn2ncc3c(N4CCCC4)ncnc32)cc1 | ? | ? | -13.3% | 0.0 | -0.4% | -1.4
CC(NC(=O)COc1ccc(/C=N/NC(=O)CO)cc1)c1ccccc1 (stereo not given) | 0.6 | 12.8% | -18.6% | 7.5 | -0.7% | 9.9
CC1=C(C(=O)OC2CCCC2)C(c2coc3ccc(C)cc3c2=O)C2=C(CCCC2=O)N1 (stereo not given) | -15.9 | 20.6µM* | ? | -13.8 | -4.4% | -9.5
Clc1ccc2oc(-c3ccccc3)cc(=NCCCN3CCOCC3)c2c1 | -91.4* | ? | ? | -5.8 | . | -6.4
CC(C)COc1ccc(Nc2ncnc3ccc(Br)cc23)cc1 | . | ? | 11.6µM* | . | -0.9% | -1.9
COc1ccc(C(C[N+](=O)[O-])C2(c3ccc(OC)c(OC)c3)C(=O)c3ccccc3C2=O)cc1 (stereo not given) | -102.4* | 4.11µM* | ? | -82.2* | 1.6% | -18.7
COc1cccc(C2=NS(=O)(=O)N(C)C(C(=O)Nc3ccccc3SC)=C2)c1 | . | ? | 16.4µM* | . | -0.5% | -10.3
CCOc1ccc2[nH]c(=O)c(CN(CCc3ccccc3)C(=O)N3CCOCC3)cc2c1 | 1.9 | ? | ? | -4.1 | 3.5% | -0.6
COc1ccc(-c2nc(NCCN(C)C)nc3ccsc23)c(C)c1 | -53.2* | ? | ? | -4.0 | 4.6% | -3.6
CC(=O)Nc1nc(-c2ccc3c(c2)CCN3S(C)(=O)=O)cs1 | -27.3 | ? | -20.3% | 5.8 | . | 2.2
C(=C\c1ccccc1)/CN1CCN(C(c2cc3ccccc3o2)c2nnnn2C2CCCCC2)CC1 (stereo not given) | ? | ? | 18.4µM* | -76.5* | -2.9% | -12.6
CCS(=O)(=O)N1CC(=O)N(c2cccc(Cl)c2)C(C)(C(=O)NC2CCCCCC2)C1 (stereo not given) | . | 6.5% | -16.9% | . | -0.7% | -11.8
Cc1ccc(S(=O)(=O)N(Cc2cccc(F)c2)C(=O)N2CCN(C)CC2)cc1 | 16.9 | -6.4% | -2.2% | 2.1 | -1.0% | 1.8
CCn1nc(-c2ccccc2C)nc2c(=O)n(C)c(=O)nc1-2 | . | 1µM* | 1µM* | . | -1.6% | .
CC(C)(C)OC(=O)N[C@@H](Cc1ccccc1)c1nnc(S(=O)(=O)Cc2cccc(F)c2)o1 | -80.2* | 1.3µM* | 1.3µM* | -3.9 | -1.1% | -21.9
O=C(CCCCC(=O)OC1CCCCC1)OC1CCCCC1 | 0.0 | -14.0% | ? | -8.7 | . | -8.1
Cc1ccccc1NC(=O)c1cc2c(=O)n3cccc(C)c3nc2s1 | -17.8 | -26.2% | -0.7% | -11.2 | ? | 24.9
COc1ccc(NC(=O)COc2ccc(/C=C/c3cccc[n+]3C)cc2OC)cc1 | -16.0 | -9.9% | 0.4% | 5.1 | . | 1.5
Cn1c(=O)c(/C=C/c2ccc(F)cc2)nc2ccccc21 | -9.9 | 23.1µM* | ? | -9.7 | -0.5% | -3.7
CC(=O)N1CCc2nc3sc(C(=O)Nc4ccc(Cl)cc4F)c(N)c3c(C(F)(F)F)c2C1 | . | . | . | . | -2.1% | -2.4
CC(C)/C=N/Nc1nc(-c2ccc(Br)cc2)cs1 | -29.5 | 16.4µM* | 23.1µM* | 11.0 | 1.3% | 1.9
O=C(CS(=O)c1ccc(C(F)(F)F)cc1[N+](=O)[O-])Oc1ccccc1 (stereo not given) | -114.1* | 4.61µM* | 5.8µM* | ? | -1.9% | -15.8
CCOc1ccc(C(=O)Nc2ccc3c(c2)OCCO3)cc1Br | . | ? | ? | . | -0.8% | 4.3
COc1ccccc1CCn1c(N)c(C#N)c2nc3ccccc3nc21 | ? | ? | ? | -5.6 | 31.6µM* | -0.2
SMILES | IL1B secr inh | TDP1 cell noCPT | DT40 TDP1 CPT | D3 antag | ClpP mod | DRD3 agonist
O=C1CCN(S(=O)(=O)c2cc(C(F)(F)F)ccc2Cl)CC1 | 21.3 | 6.9% | -10.1% | 22.2 | 1.4% | 5.8
C/C(=N\NC(=S)NC1CCCCC1)c1ccccc1 | 18.7 | 29.1µM* | ? | 5.7 | 1.2% | -4.5
CN(CC(=O)Nc1ccccc1C(F)(F)F)C(=O)c1cc(-c2cccs2)nn1-c1ccccc1 | -11.1 | -8.5% | 12.3% | 18.8 | -4.0% | 3.4
COc1cccc(-n2c(-c3ccco3)nc3c(cnn3-c3ccc(C)cc3)c2=O)c1 | . | 14.6µM* | 14.6µM* | . | -29.6% | -11.0
Nc1cccc(-c2nc3ccc(C(=O)c4ccccc4)cc3[nH]2)c1 | 48.9 | 0.82µM* | 0.731µM* | -4.1 | -6.9% | 0.6
O=[N+]([O-])c1cc(N=Nc2ccc3ccccc3c2)ccc1O | 2.1 | ? | 18.4µM* | 0.9 | 0.5% | 5.7
Clc1ccc(SCNc2ccccc2Cl)cc1 | ? | ? | 9.2µM* | -0.6 | -2.3% | -1.5
Cc1ccc(NC(=O)C2CCN(S(=O)(=O)c3ccc(Cl)c(C(F)(F)F)c3)CC2)nc1 | 28.7 | ? | -27.0% | -11.8 | . | -9.0
COc1cc(/C=N/NC(=O)c2ccccc2)ccc1O | 0.1 | 8.9% | -13.1% | -3.1 | -4.7% | -1.0
Nc1cc(N)nc(SCC(=O)Nc2ccccc2N2CCOCC2)n1 | 11.2 | -9.6% | -0.2% | 9.1 | . | 6.8
O=C(c1ccc(CSc2nc3ccncc3[nH]2)cc1)N1CCN(c2cccc(Cl)c2)CC1 | ? | 7.31µM* | 9.2µM* | 13.8 | -0.1% | 3.8
CSc1cccc(NC(=O)c2cccc3cccnc23)c1 | -2.4 | ? | -1.0% | 2.9 | . | 2.4
C(=C\c1ccccc1)/CN1CCN(C(c2nnnn2C2CCCC2)C2CC2)CC1 (stereo not given) | 11.4 | 13µM* | 18.4µM* | ? | 1.6% | -19.4
COc1ccc(-c2nc(-c3cccc(C(F)(F)F)c3)no2)cc1OC | -26.0 | ? | ? | 7.1 | ? | -1.7
Cc1cc(OCC(=O)NCC(c2ccc(F)cc2)N2CCOCC2)ccc1Cl (stereo not given) | -6.7 | ? | -27.1% | 3.4 | 0.5% | -0.4
CC(C)c1nc2oc3c(NCC4CCCO4)ncnc3c2c2c1CCC2 (stereo not given) | -11.1 | 16.4µM* | 25.9µM* | 20.2 | ? | 0.0
O=C(/C=C/c1cccc([N+](=O)[O-])c1)NC(=S)Nc1cccc(NC(=O)c2ccccc2Cl)c1 | ? | 13µM* | 14.6µM* | 0.0 | 0.2% | -3.8
COc1cccc(NC(=O)CCCCCN2C(=O)[C@@H]3Cc4ccccc4CN3C2=O)c1 | 0.9 | ? | ? | -0.7 | -1.4% | 1.0
